Source: PubChem BioAssay (National Center for Advancing Translational Sciences (NCATS))
The list is not random: actives were taken first. Their share in the collection is about 7.5%.
KinaseGlo FLuc = Kinase-Glo luciferase inhibition (counter-screen). Q27757. Kinase-Glo luciferase, ATP luminescence, 8 min. Potency, µM (doses to about 38.3 µM), most hits filed as inhibitors. hit rate 0.28% among 200,000; also: nearly all actives have a fitted effect of over 60% in size
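Compounds were added to a substrate mix at pH 7.2 (50 mM imidazole, 10 uM ATP, within the enzyme's linear range), followed by Kinase-Glo detection reagent; luminescence was measured after 8 minutes at ambient temperature.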
ELG1 genotox = genotoxicity induction in ELG1-luciferase HEK293T cells; AID 504466; HEK293T ELG1-luciferase reporter, luminescence, 16 h; hit rate 1.3% among 330,000; Potency, µM (titrated, usually from 46 µM), actives largely listed as activators; also: nearly all actives have a fitted effect of over 60% in size
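Reporter readout depends on ELG1 protein level, which increases with genetic stress. After 16 hr compound exposure at 37 °C, luciferase activity was quantified using ONE-Glo.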
FLuc modulator = inhibits or activates purified firefly luciferase, miR-21 counter-screen; P08659; purified FLuc, Km substrates, luminescence inhibition; Potency, µM (titrated, usually from 57.5 µM), hits mostly inhibitors; hit rate 6.9% among 360,000; AID 588342; also: nearly all actives have a fitted effect of over 55% in size
Target sequence (P08659 whole entry, looked up): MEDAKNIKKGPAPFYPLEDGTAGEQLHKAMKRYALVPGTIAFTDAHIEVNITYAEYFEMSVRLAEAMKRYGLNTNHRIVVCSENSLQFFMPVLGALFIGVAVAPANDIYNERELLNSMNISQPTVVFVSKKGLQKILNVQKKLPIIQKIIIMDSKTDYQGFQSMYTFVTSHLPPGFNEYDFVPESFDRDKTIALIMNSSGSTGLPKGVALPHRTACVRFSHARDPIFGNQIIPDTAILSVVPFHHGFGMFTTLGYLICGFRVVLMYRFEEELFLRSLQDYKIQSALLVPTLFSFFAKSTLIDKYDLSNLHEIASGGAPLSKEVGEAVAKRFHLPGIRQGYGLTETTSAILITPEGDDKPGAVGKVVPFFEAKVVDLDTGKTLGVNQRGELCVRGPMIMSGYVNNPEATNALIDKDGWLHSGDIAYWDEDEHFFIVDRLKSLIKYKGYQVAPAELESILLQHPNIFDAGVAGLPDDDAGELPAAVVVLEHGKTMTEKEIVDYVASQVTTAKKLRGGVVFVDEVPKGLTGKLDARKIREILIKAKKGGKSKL
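Biochemical qHTS of compounds, final roughly 60 µM downward over six points, against 10 nM purified firefly luciferase using Km concentrations of substrates (10 uM D-luciferin, 10 uM ATP) in Tris acetate pH 7.5 buffer; luminescence output.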
Rab9 prom act = activates the Rab9 promoter; Huh7 Rab9 promoter-luciferase reporter, luminescence, 24 h; Potency, µM (doses to about 9.22 µM), hits mostly activators; hit rate 2.8% among 320,000; also: nearly all actives have a fitted effect of over 60% in size
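Steps: seed 1500 Huh7 Rab9-luc cells per well, rest 2 h at 37 °C; add compound in DMSO; incubate 24 h; add luciferase reagent, 10 min ambient; read luminescence.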
NPC1 prom act = activates the NPC1 promoter; Huh7 NPC1 promoter luciferase reporter, 24 h; Potency, µM (highest dose often 9.22 µM), most hits filed as activators; hit rate 2.4% among 320,000; AID 485313; also: nearly all actives have a fitted effect of over 60% in size
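Quantitative HTS used a cell-based reporter: Huh7 cells stably bearing the NPC1 promoter upstream of luciferase were treated with compounds for 24 h, and promoter activation was read as luminescence.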
SMN2 splice enh = increases expression of the SMN2 splice variant | HEK293 SMN2-luciferase splicing reporter, luminescence, 30-36 h | Potency, µM (doses to about 46.1 µM), most hits filed as activators | hit rate 2.8% among 210,000 | AID 1458; also: nearly all actives have a fitted effect of over 55% in size
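HEK293 cells carry an SMN2 […]–luciferase reporter in which exon 7 inclusion puts luciferase in frame. Cells were plated 10-12 h before compound addition, then incubated 30-36 h at 37C. ONE-Glo luminescence was read; sodium butyrate at 4.5 mM final served as control.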
A number is an active result; ! = not active in a repeat. Calls follow the shape of the dose curve; as a rule, active = well fitted curve in the direction sought with a large enough effect; inconclusive = small, poorly fitted or top-dose-only effect, or another doubt; inactive = no such curve, though single readings can be large; an effect the other way counts as inactive or inconclusive.

For COC(=O)Nc1nnc(/C=C/c2ccccc2)s1 the results were KinaseGlo FLuc inactive, ELG1 genotox inconclusive, FLuc modulator 5.36µM, Rab9 prom act inactive, NPC1 prom act inactive and SMN2 splice enh 20µM.
COC(=O)c1ccc(C(=O)Nc2ccc3nc(-c4ccncc4)[nH]c3c2)cc1 was read as ELG1 genotox inactive, FLuc modulator inactive, Rab9 prom act inactive and NPC1 prom act inactive.
Cc1cc(C(=O)N/N=C/c2ccccn2)n[nH]1 was read as KinaseGlo FLuc inactive, ELG1 genotox inactive, FLuc modulator inconclusive, Rab9 prom act inactive, NPC1 prom act inactive and SMN2 splice enh inactive.
For COc1ccc(NC(=O)c2ccccc2NS(C)(=O)=O)cc1OC the results were KinaseGlo FLuc inactive, ELG1 genotox inactive, FLuc modulator 16.9µM, Rab9 prom act inactive, NPC1 prom act inactive and SMN2 splice enh inactive.
Screening COc1c(C)cccc1C(=O)Nc1ccc(OCC(=O)N2CCOCC2)cc1C returned ELG1 genotox inactive, FLuc modulator 13µM, Rab9 prom act inactive and NPC1 prom act inactive.
COC(=O)c1c(C)sc(-c2c(-c3ccc(OC)c(F)c3)[nH]c3c2c(=O)n(C)c(=O)n3C)c1O was read as FLuc modulator inactive.
`O=C1CCC(=O)N1c1cccc(-c2nc3ccccc3o2)c1` gave KinaseGlo FLuc inactive, ELG1 genotox inactive, FLuc modulator inconclusive, Rab9 prom act inactive, NPC1 prom act inactive and SMN2 splice enh inactive.
Screening COc1cccc(/C=N/NC(=O)c2cnccn2)c1 returned KinaseGlo FLuc inactive, ELG1 genotox inactive, FLuc modulator 12µM, Rab9 prom act inactive, NPC1 prom act inactive and SMN2 splice enh inactive.
Screening Cc1ccc(-c2nsc(SCC(=O)NCC3CCCO3)n2)cc1 (centres undefined) returned KinaseGlo FLuc inactive, ELG1 genotox inactive, FLuc modulator 16.9µM, Rab9 prom act inactive, NPC1 prom act inactive and SMN2 splice enh inactive.
`COc1cccc(NC(=O)c2ccc3c(c2)N(C)CCS3)c1` gave ELG1 genotox inconclusive, FLuc modulator 2.7µM, Rab9 prom act 3.5µM and NPC1 prom act 1.3µM.
For COC(=O)CCC(NC(=O)c1cc(-c2ccc3c(c2)OCCO3)oc1C)C(=O)OC (centres undefined) the results were KinaseGlo FLuc inactive, ELG1 genotox inactive, FLuc modulator 17µM, Rab9 prom act inactive, NPC1 prom act inactive and SMN2 splice enh inactive.
For CCCNC(=O)c1nc(C)n(-c2cc(Cl)ccc2Cl)n1 the results were KinaseGlo FLuc inactive, ELG1 genotox inactive, FLuc modulator inactive, Rab9 prom act inactive, NPC1 prom act inactive and SMN2 splice enh inactive.
CC(=O)c1c(C)nc(Nc2nc3ccccc3s2)nc1C was read as ELG1 genotox inconclusive, FLuc modulator 0.76µM, Rab9 prom act inconclusive and NPC1 prom act inconclusive.
For CCN(CC)S(=O)(=O)c1cccc(C(=O)OCC(=O)c2ccc3c(c2)OCCO3)c1 the results were KinaseGlo FLuc inactive, ELG1 genotox inactive, FLuc modulator 0.54µM, Rab9 prom act inactive, NPC1 prom act inactive and SMN2 splice enh inactive.
Cc1ccc(O)c(N=Nc2ccc(S(=O)(=O)N3CCCC3)cc2)c1 was read as ELG1 genotox inactive, FLuc modulator 15µM, Rab9 prom act inconclusive and NPC1 prom act inconclusive.
`COc1ccc(C(=O)C2CCN(C(=O)Nc3ccc(C)cc3)CC2)cc1` gave ELG1 genotox inactive, FLuc modulator 4.78µM, Rab9 prom act inactive and NPC1 prom act inactive.
For COc1ccc(OC)c(-c2csc(N3CCC(c4ccccc4)CC3)n2)c1 the results were KinaseGlo FLuc inactive, ELG1 genotox inactive, FLuc modulator inactive, Rab9 prom act inactive, NPC1 prom act inactive and SMN2 splice enh inactive.
Screening Cc1ccsc1/C=C1\Oc2cc(OCC(=O)c3ccccc3)ccc2C1=O returned KinaseGlo FLuc inactive, ELG1 genotox inactive, FLuc modulator 2.7µM, Rab9 prom act inactive, NPC1 prom act inactive and SMN2 splice enh inactive.
For Cc1nc(-c2ccc(C(=O)Nc3ccc(F)cc3)cc2)cs1 the results were KinaseGlo FLuc inconclusive, ELG1 genotox 21µM, FLuc modulator 0.76µM, Rab9 prom act inconclusive, NPC1 prom act inconclusive and SMN2 splice enh inactive.
For COc1ccc2nc(SCC(C)=O)c(C#N)cc2c1 the results were KinaseGlo FLuc inactive, ELG1 genotox 2.06µM, FLuc modulator 1.07µM, Rab9 prom act 1µM, NPC1 prom act inconclusive and SMN2 splice enh 2µM.
`COCCn1c(SCC(=O)c2ccc3c(c2)OCCO3)nnc1-c1ccco1` gave KinaseGlo FLuc inactive, ELG1 genotox inactive, FLuc modulator inactive, Rab9 prom act inactive, NPC1 prom act inactive and SMN2 splice enh inactive.
COc1cccc2c1C(=O)c1ccc3ccccc3c1C2=O was read as KinaseGlo FLuc inactive, ELG1 genotox 13µM, FLuc modulator 1.9µM, Rab9 prom act inconclusive, NPC1 prom act inactive and SMN2 splice enh 16µM.
`COCCCNC(=O)/C(C#N)=C/c1ccc(F)cc1` gave KinaseGlo FLuc inactive, ELG1 genotox inactive, FLuc modulator inactive, Rab9 prom act inactive, NPC1 prom act inactive and SMN2 splice enh inactive.
For O=C(CSc1ccccn1)c1ccc2c(c1)OCO2 the results were KinaseGlo FLuc inconclusive, ELG1 genotox 4.6µM, FLuc modulator 11µM, Rab9 prom act 2.5µM, NPC1 prom act 3.5µM and SMN2 splice enh 11µM.
Screening CCC1=[N+](CC(=O)c2ccc(Br)cc2)CCn2c(C)ccc21 returned ELG1 genotox inactive, FLuc modulator inactive, Rab9 prom act inconclusive and NPC1 prom act 1.41µM.
CN(C)CCCNc1oc(/C=C/c2ccc(F)cc2)nc1C#N was read as FLuc modulator inactive and SMN2 splice enh inactive.
For CCNC(=S)Nc1cc(Cl)ccc1Oc1ccccc1 the results were KinaseGlo FLuc inactive, ELG1 genotox inactive, FLuc modulator inactive, Rab9 prom act inactive, NPC1 prom act inactive and SMN2 splice enh inactive.
COc1ccc(CCNC(=O)c2nc(SCc3ccc(F)cc3)ncc2Cl)cc1OC was read as FLuc modulator inconclusive and SMN2 splice enh inactive.
Screening O=C(/C=C/c1ccc(-c2ccc(F)cc2)o1)N1CCCC1 returned ELG1 genotox inconclusive, FLuc modulator 13µM, Rab9 prom act 3.2µM and NPC1 prom act 2.8µM.
Screening COc1cc(C)nc(Nc2nc(C)c(C(C)=O)s2)n1 returned ELG1 genotox inactive, FLuc modulator inactive, Rab9 prom act inactive and NPC1 prom act inactive.
Screening CCOc1ccc(NC(=O)Cn2c(=O)n(CCc3ccccc3)c(=O)c3c4c(sc32)CN(C(C)=O)CC4)cc1 returned FLuc modulator inactive and SMN2 splice enh inactive.
Screening CCCCNC(=S)N(CCN(C)C)Cc1cc2cc3c(cc2[nH]c1=O)OCCO3 returned ELG1 genotox inactive, FLuc modulator inactive, Rab9 prom act inactive and NPC1 prom act inactive.
Clc1cccc(-c2ccc(CNCCSc3nnnn3-c3ccccc3)o2)c1 was read as FLuc modulator inactive.
